# Experimental data as given in the supplement of paper PMC6555819.
# Columns and labels:
# Test in all cases: PBM binding z-score (relative to random genomic background probes); higher = stronger binding; sequences stand for … in GC…GCGATTGACAGCGTAGAATGAAGG
# [1] = test system: FXR:RXRa (NR concentration 270 nM, RXRa partner concentration 90 nM)
# How it was run: (§1)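 The probes on custom Agilent 4×180K protein-binding microarrays were double-stranded, with 34-nt variable regions bearing direct-repeat seeds, single-nucleotide variants, half-site ablations and random human genomic background sequences. Incubation lasted 1 h with ligand-free nuclear receptor dimers in PBS pH 7.4, 2% milk, 0.02% Triton X-100, 1 mM DTT, 0.2 mg/mL BSA and 0.4 mg/ml salmon testes DNA. Antibodies against each partner (one per run) detected bound dimers, and fluorescence scans were regression-normalized. Binding z-scores take the random background probes as reference.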
# [2] = test system: LXRa:RXRa (NR concentration 270 nM, RXRa partner concentration 90 nM)
# How it was run: as §1
# [3] = test system: LXRa homodimer (NR concentration 270 nM)
# How it was run: as §1
# [4] = test system: LXRb:RXRa (NR concentration 270 nM, RXRa partner concentration 90 nM)
# How it was run: as §1
# [5] = test system: LXRb homodimer (NR concentration 270 nM)
# How it was run: as §1
# [6] = test system: PPARa:RXRa (NR concentration 270 nM, RXRa partner concentration 90 nM)
# How it was run: as §1
# [7] = test system: PPARg:RXRa (NR concentration 180 nM, RXRa partner concentration 90 nM)
# How it was run: as §1
# [8] = test system: PPARg:RXRa 270nM:90nM, anti-RXR (NR concentration 270 nM, RXRa partner concentration 90 nM)
# How it was run: as §1
# [9] = test system: PPARg:RXRa 30nM:10nM, anti-RXR (NR concentration 30 nM, RXRa partner concentration 10 nM)
# How it was run: as §1
# [10] = test system: PPARg:RXRa 90nM:30nM, anti-RXR (NR concentration 90 nM, RXRa partner concentration 30 nM)
# How it was run: as §1
Sequence,PBM binding z-score [1],PBM binding z-score [2],PBM binding z-score [3],PBM binding z-score [4],PBM binding z-score [5],PBM binding z-score [6],PBM binding z-score [7],PBM binding z-score [8],PBM binding z-score [9],PBM binding z-score [10]
GCTGCTAGGTCAACTGCTGGTCAGCTAAAGCTCG,4.1,3.03,0.0225,1.95,-0.0517,3.53,2.54,2.94,0.291,1.66
CGAAGTAGGTCATTGACAGGACAGTGAATAGTAA,4.75,3.56,0.791,2.6,0.392,5.05,7.92,6.67,4.6,6.57
CCAATTAGTTGACCATAAGGGCAACCGAAGCTCG,0.987,0.336,0.562,0.314,0.402,0.626,0.453,0.425,-0.327,0.254
ATCGAAAGGACGAAGGTGAGTATACCCACCCGAA,-0.0229,0.0207,-0.291,-0.347,-0.118,-0.0423,1.05,0.837,0.489,0.641
TCTTGTAGATCAGCATGTTAAGAAAGCTGGCCAA,0.0411,0.107,-0.479,0.0271,-0.503,0.231,-0.371,1.52,2.44,2.19
CGTCCAATGTCAAGGTCAGTGAAAGAGACTCGAA,2.47,1.92,0.422,1.76,0.286,2.67,0.791,1,-0.104,0.482
CCTTACGGGTCACTCCAGATTATAGCATCGGAGT,4.83,4.8,-0.0778,2.91,0.399,4.41,3.39,3.43,0.931,2.35
CCTATTAGTTGACCATAAGGGCACCCGAAGCTCG,0.765,0.567,0.422,0.491,0.755,0.457,0.534,0.375,0.138,0.172
GCTCGTTGGTCAGTAAAAGGTCACACACCGGTCG,3.94,4.86,5.11,4.22,1.19,4.89,3.34,4.93,2.81,4.52
TCTTGTAGATAAATAGAGGTTAAGAAAGTGCGCT,1.41,3.4,1.55,1.9,0.214,1.73,0.624,1.83,2.94,2.84
ACAGACAGGTGATGAAGGTAACTGAGGCTATCAT,0.003,-0.0614,-0.296,-0.234,-0.411,0.0902,0.558,0.0724,-0.0753,0.0172
CGTCCACGGTCAAAGGTCAGTGAAGAGATGACGG,5.45,4.83,1.87,3.7,-0.0177,5.49,7.71,7.46,5.82,7.93
ATCACTAGGTAACCAAGTTCAGTGAATGCCGAAC,0.163,0.618,0.625,0.415,-0.134,1.42,1.82,1.3,0.47,0.739
AATACACGGTCATCGTAGGCCAGAGTACGCACAG,1.37,3.15,2.68,0.586,0.643,0.606,1.15,0.51,0.35,0.546
ACTATTAGTTGATACGAGGGCAACCGATAGGTTG,0.829,0.48,0.407,0.266,0.576,0.327,0.752,0.283,0.308,0.272
TCTAGTTGGTCAAAGGTCACACCCTCGAAATGCG,5.49,5.27,4.32,5.41,1.92,6.69,11.6,10.1,10.3,12.2
TAGCCTAGGTAATTCAGGGGCCAGTATAGAAAGC,-0.449,-0.444,-0.517,-0.109,-0.53,-0.0424,0.145,-0.169,-0.327,-0.103
CATCCAAGGTCAGCAGGTCAGTGAAAGCGACGTG,6.25,4.68,1.66,3.31,0.653,4.79,4.86,4.71,1.81,3.37
CCGACTGGGGAAAAGGTTACCATACTCAGTACGA,0.132,0.716,-0.0897,1.29,-0.67,3.82,6.95,7.47,6.02,8.23
CGAACTAGGTCATCCAGGGCAGTGAATACATTGA,4.8,3.06,0.45,2.11,-0.0808,5.08,7.91,6.54,4.15,5.95
AGAACGAGGGCGCGCTGAGTTGATAGCAGAGTAG,-0.365,-0.482,-0.786,-0.508,-1.21,0.138,0.362,-0.296,-0.293,-0.308
ACAGCCAGGTGAGTGAAGGTAACTCAGCTGGACG,0.0409,-0.362,-0.936,-0.925,-1.03,-0.248,0.164,-0.463,-0.822,-0.5
ATCTCTAGGTAAGTCTCAGTTCAGTGAAGAACGC,0.588,0.489,0.754,0.383,1.26,0.246,-0.297,0.387,0.236,0.632
GCGACTGGGGTAAAGCAGGTTACCATAAGGTTGG,0.315,0.949,-0.396,0.852,-0.819,1.66,0.941,1.19,0.0678,0.64
